According to the antibiotic and cytotoxicity screens of Wong et al. (2023):
Hit rate of the full screen: of about 39,000 compounds, about 1,500 (3.8%) were called active. Many of the other results were omitted from the sample, so actives are more common in it than they were.

Each compound was assayed on HSkMC (human skeletal muscle cells) (assay: cytotoxicity call (relative viability < 0.9)). Settings: 10 µM.

Structure (SMILES) | cytotoxicity call
COc1ccc(CN(CCN(C)C)c2ccccn2)cc1.O=C(O)C=CC(=O)O | inactive
C[C@@H](NC(=O)C[C@@H]1CC[C@H](NC(=O)CN2CCOCC2)[C@@H](CO)O1)c1ccccc1 | inactive
C[C@H](CO)N1C[C@H](C)[C@@H](CN(C)Cc2ccc(-c3ccccc3)cc2)Oc2c(NC(=O)c3nc4ccccc4s3)cccc2C1=O | inactive
CCS(=O)(=O)Nc1ccc2c(c1)C(=O)N(C)C[C@@H](OC)[C@@H](C)CN(Cc1nccs1)[C@@H](C)CO2 | inactive
Cc1ccc(S(=O)(=O)N(C)C[C@@H]2Oc3c(NC(=O)C4CCOCC4)cccc3C(=O)N([C@H](C)CO)C[C@H]2C)cc1 | inactive
C[C@H](CO)N1C[C@H](C)[C@@H](CN(C)S(=O)(=O)c2ccc(Cl)cc2)Oc2ccc(NC(=O)Nc3ccc(C(F)(F)F)cc3)cc2CC1=O | inactive
COc1ccc(S(=O)(=O)N[C@H]2C=C[C@@H](CC(=O)N3CCN(c4ccccc4)CC3)O[C@@H]2CO)cc1 | inactive
O=C(C[C@@H]1CC[C@@H](NC(=O)CN2CCOCC2)[C@@H](CO)O1)NCCc1ccccc1 | inactive
C[C@@H]1CCCCO[C@H](CN(C)Cc2ccc(C(F)(F)F)cc2)[C@H](C)CN([C@@H](C)CO)C(=O)c2cc(NS(=O)(=O)c3ccccc3)ccc2O1 | inactive
CNC(=O)C[C@H]1CC[C@@H]2[C@H](COC[C@H](O)CN2C(=O)c2ccccn2)O1 | inactive
CC(C)OC(=O)c1nnc(N)[nH]1 | inactive
Cc1noc(C)c1NC(=O)Nc1ccc2c(c1)C(=O)N([C@@H](C)CO)C[C@H](C)[C@@H](CN(C)C(=O)Nc1cccc3ccccc13)OCCCC[C@H](C)O2 | inactive
C[C@H](CO)N1C[C@H](C)[C@H](CN(C)Cc2ccc(-c3ccccc3)cc2)Oc2ccc(NC(=O)Nc3ccccc3)cc2CC1=O | inactive
C[C@H](CO)N1C[C@H](C)[C@H](CN(C)Cc2ccc(C(F)(F)F)cc2)Oc2ccc(NS(C)(=O)=O)cc2CC1=O | inactive
C[C@@H]1CCCCO[C@@H](CN(C)Cc2ccc(C(F)(F)F)cc2)[C@H](C)CN([C@H](C)CO)C(=O)c2cc(NS(C)(=O)=O)ccc2O1 | inactive
C[C@@H]1CN([C@H](C)CO)C(=O)Cc2cc(NC(=O)Nc3ccc4c(c3)OCO4)ccc2O[C@@H]1CN(C)S(C)(=O)=O | inactive
C[C@@H]1CN([C@@H](C)CO)C(=O)c2cccc(NC(=O)C3CC3)c2O[C@@H]1CN(C)Cc1ccc(C(=O)O)cc1 | inactive
CC(C)(C)[S@](=O)N1Cc2cc(C(=O)NCC(F)(F)F)nc(-c3cccc(-c4cccc(F)c4)c3)c2[C@@H]1CCO | inactive
CC(C)c1c(O)ccc2c1CCC1C(C)(C=O)CCCC21C (stereo unspecified) | inactive
Nc1ncn([C@@H]2C[C@H](O)[C@@H](CO)O2)c(=O)n1 | inactive
NS(=O)(=O)C#Cc1ccccc1 | active

Structure (SMILES) | cytotoxicity call
CCCCCCc1ccc(O)cc1O.Nc1c2ccccc2nc2ccccc12 | inactive
C[C@H]1CN([C@@H](C)CO)C(=O)Cc2cc(NC(=O)Nc3ccc(Cl)c(Cl)c3)ccc2O[C@H]1CN(C)S(=O)(=O)c1ccc(Cl)cc1 | active
CCC(=O)N(C)C[C@@H]1Oc2ncc(C#C[C@H](C)O)cc2C(=O)N([C@H](C)CO)C[C@H]1C | inactive
CCC(=O)NC[C@H](Cc1ccc(OCCc2nc(-c3ccccc3)oc2C)cc1)N/C(C)=C\C(=O)c1ccc(C(F)(F)F)cc1 | active
CN(C)CC#Cc1ccc([C@H]2[C@@H](CO)N3CCCCN(C(=O)CN(C)C)C[C@@H]23)cc1 | inactive
C[C@@H]1CN([C@@H](C)CO)C(=O)Cc2cc(NC(=O)Nc3ccccc3)ccc2O[C@H]1CN(C)Cc1ccc(Cl)c(Cl)c1 | inactive
CCC(=O)OC(CC(=O)O)C[N+](C)(C)C.[Cl-] (stereo unspecified) | inactive
O=C(C[C@@H]1C[C@@H]2c3cc(NC(=O)c4ccc5c(c4)OCO5)ccc3O[C@@H]2[C@H](CO)O1)NCc1ccc(Oc2ccccc2)cc1 | active
COc1ccc(S(=O)(=O)N(C)C[C@H]2Oc3ccc(N(C)C)cc3CC(=O)N([C@@H](C)CO)C[C@@H]2C)cc1 | inactive
COC(=O)C(CC#Cc1ccc2c(c1)[C@]1(C(=O)N2)[C@H](c2ccc(OCCO)cc2)N2[C@H](c3ccccc3)[C@H](c3ccccc3)OC(=O)[C@H]2[C@@H]1C(=O)N1CCc2cc(OC)c(OC)cc2C1)C(=O)OC | inactive
C[C@H]1CN([C@@H](C)CO)C(=O)Cc2cc(NS(=O)(=O)c3ccccc3)ccc2O[C@@H]1CN(C)Cc1ccc(-c2ccccc2)cc1 | active
COc1ccc2c3c(ccc2c1)-c1[nH]c2ccccc2c1CC3 | inactive
CCCCCCCCc1ccc(-c2ccc(C(=O)O)cc2)cc1 | inactive
O=C(N[C@H]1C=C[C@H](CC(=O)N2CCOCC2)O[C@H]1CO)c1ccccn1 | inactive
CN1C(=O)c2cc(NC(=O)C3CCOCC3)ccc2OC[C@@H]2O[C@H](CC(=O)NCc3ccc4c(c3)OCO4)CC[C@@H]21 | inactive
C[C@@H]1CN([C@H](C)CO)C(=O)c2cc(NC(=O)Cc3ccccc3)ccc2O[C@@H]1CN(C)C(=O)Nc1ccc(C(F)(F)F)cc1 | inactive
C[C@H](CO)N1C[C@H](C)[C@@H](CN(C)C(=O)Nc2ccc(C(F)(F)F)cc2)OCCCC[C@H](C)Oc2ccc(NS(=O)(=O)c3ccccc3)cc2C1=O | inactive
C[C@@H]1CN([C@H](C)CO)C(=O)c2cc(-c3ccc(C(=O)N(C)C)cc3)cnc2O[C@H]1CN(C)C(=O)c1ccncc1 | inactive
O=C(C[C@@H]1CC[C@@H]2[C@H](COC[C@H](O)CN2S(=O)(=O)c2ccccc2)O1)NCc1ccncn1 | inactive
Cn1cc(N2C[C@]3(CNCCOC3)OCC2=O)cn1 | inactive
C[C@H](CO)N1C[C@H](C)[C@@H](CN(C)S(=O)(=O)c2cccs2)OCCCC[C@H](C)Oc2ccc(NC(=O)Nc3ccc(C(F)(F)F)cc3)cc2C1=O | inactive

Structure (SMILES) | cytotoxicity call
CCc1c(C)c2cc3c(-c4ccccc4)coc3cc2oc1=O | inactive
C[C@@H]1CN([C@@H](C)CO)C(=O)Cc2cc(NC(=O)Cc3ccccc3)ccc2O[C@H]1CN(C)Cc1ccc(C(F)(F)F)cc1 | inactive
C[C@@H]1CCCCO[C@H](CN(C)C(=O)Nc2ccc3c(c2)OCO3)[C@H](C)CN([C@H](C)CO)C(=O)c2cc(NC(=O)c3ccncc3)ccc2O1 | inactive
C[C@@H]1CN([C@@H](C)CO)C(=O)c2cc(NC(=O)Cc3cn(C)c4ccccc34)ccc2O[C@H]1CN(C)Cc1ccc(-c2ccccc2)cc1 | inactive
O=C1NCc2ccccc21 | inactive
C[C@H](CO)N1C[C@H](C)[C@H](CN(C)Cc2ccc(Oc3ccccc3)cc2)Oc2ccc(NS(=O)(=O)c3ccc(F)cc3)cc2CC1=O | active
C[C@@H]1CCCCO[C@H](CN(C)Cc2ccccc2)[C@H](C)CN([C@@H](C)CO)C(=O)c2cc(NC(=O)Nc3cccc4ccccc34)ccc2O1 | active
Cc1ccc(S(=O)(=O)Nc2ccc3c(c2)C(=O)N([C@@H](C)CO)C[C@@H](C)[C@H](CN(C)C(=O)Nc2ccc(C(F)(F)F)cc2)O3)cc1 | inactive
C[C@@H]1CN([C@H](C)CO)C(=O)Cc2cc(NS(=O)(=O)c3ccc(Cl)cc3)ccc2O[C@H]1CN(C)Cc1ccc(C(F)(F)F)cc1 | active
C[C@H]1CN([C@@H](C)CO)C(=O)Cc2cc(NC(=O)CCCCCC(=O)Nc3ccccc3N)ccc2O[C@@H]1CN(C)Cc1ccc(Cl)c(Cl)c1 | inactive
COc1ccc(CNC(=O)C[C@H]2C[C@H]3c4cc(NC(=O)NC5CCCC5)ccc4O[C@H]3[C@@H](CO)O2)cc1 | inactive
CO[C@H]1CN(C)C(=O)c2cc(NC(=O)c3ccc(F)cc3)ccc2OC[C@@H](C)N(C(=O)CN(C)C)C[C@@H]1C | inactive
C[C@H](CO)N1C[C@H](C)[C@@H](CN(C)S(=O)(=O)c2ccc(Cl)cc2)Oc2c(NC(=O)Nc3ccc(C(F)(F)F)cc3)cccc2C1=O | inactive
C[C@H]1CCCCO[C@@H](CN(C)S(=O)(=O)c2cccs2)[C@@H](C)CN([C@@H](C)CO)C(=O)c2cc(NC(=O)C3CCCCC3)ccc2O1 | inactive
COC(=O)c1c2oc(c1C(=O)OC)C(=O)N[C@H](Cc1ccccc1)Cn1cc(nn1)CNC(=O)[C@H](Cc1ccccc1)NC(=O)N[C@@H](CO)CC2 | inactive
C[C@H](CO)N1C[C@H](C)[C@@H](CN(C)Cc2ccc(C(F)(F)F)cc2)Oc2ccc(NC(=O)Cc3cn(C)c4ccccc34)cc2C1=O | inactive
C[C@@H]1CCCCO[C@@H](CN(C)Cc2ccc(Cl)c(Cl)c2)[C@H](C)CN([C@H](C)CO)C(=O)c2cc(NC(=O)Cc3ccccc3)ccc2O1 | active
c1ccc(CCN2CCNCC2)nc1 | inactive
COc1ccc(CN(C)C[C@@H]2OCCCC[C@@H](C)Oc3ccc(NC(=O)Nc4cccc5ccccc45)cc3C(=O)N([C@@H](C)CO)C[C@H]2C)cc1 | active
